Source: PubChem BioAssay (National Center for Advancing Translational Sciences (NCATS))
An excerpt weighted towards active compounds, which were near 10% of everything screened.
CtBP-E1A inh = CtBP/E1A binding inhibition. AlphaScreen GST-E1A/His-CtBP binding, 1536-well; stronger effect = lower value. activity change, % (test concentration not listed). 0.49% of 340,000 active. AID 651724; in the data active = activity change below about -65%; inconclusive = mostly about -30% to -63%; note: % is set by controls: 0 for no effect and ±100 for the full control effect
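GST-E1A and His-tagged CtBP (125 nM each as 5X stock) were preincubated with pin-transferred compound for 2 h at 37 °C in the dark, then glutathione donor and nickel acceptor beads were added for 1 h before AlphaScreen reading.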
BAZ2B block = inhibitors of human BAZ2B bromodomain | Potency, µM (titrated, usually from 114 µM), for the others: at the highest dose activity change, negative = inhibition, actives largely listed as inhibitors | 4.4% of 360,000 active | Q9UIF8 | AID 504333 | AlphaScreen BAZ2B-H3K14Ac peptide displacement; note: potency is the fitted concentration of half-maximal effect; % is set by controls: 0 for no effect and ±100 for the full control effect; nearly all actives have a fitted effect of over 60% in size
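BAZ2B (50 nM) with biotin-H3(5-23)K14Ac peptide (50 nM) in PBS pH 7.4, 0.01% Tween-20, preformed 30 min, then compound 30 min at room temperature; top concentration 110uM. AlphaScreen streptavidin donor/nickel chelate acceptor beads (10 ug/mL final), 20 min dark, signal read.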
Six1-Eya2 inh = inhibitors of human Six1/Eya2 interaction. Q15475+O00167. AlphaScreen GST-Six1/His-Eya2 binding, biochemical; stronger effect = lower value. activity change, % (no concentration beside the values). 0.56% of 360,000 active. AID 651725; in the data active = activity change below about -65%; inconclusive = mostly about -30% to -63%; note: % is set by controls: 0 for no effect and ±100 for the full control effect
Target sequence (O00167 whole entry, looked up): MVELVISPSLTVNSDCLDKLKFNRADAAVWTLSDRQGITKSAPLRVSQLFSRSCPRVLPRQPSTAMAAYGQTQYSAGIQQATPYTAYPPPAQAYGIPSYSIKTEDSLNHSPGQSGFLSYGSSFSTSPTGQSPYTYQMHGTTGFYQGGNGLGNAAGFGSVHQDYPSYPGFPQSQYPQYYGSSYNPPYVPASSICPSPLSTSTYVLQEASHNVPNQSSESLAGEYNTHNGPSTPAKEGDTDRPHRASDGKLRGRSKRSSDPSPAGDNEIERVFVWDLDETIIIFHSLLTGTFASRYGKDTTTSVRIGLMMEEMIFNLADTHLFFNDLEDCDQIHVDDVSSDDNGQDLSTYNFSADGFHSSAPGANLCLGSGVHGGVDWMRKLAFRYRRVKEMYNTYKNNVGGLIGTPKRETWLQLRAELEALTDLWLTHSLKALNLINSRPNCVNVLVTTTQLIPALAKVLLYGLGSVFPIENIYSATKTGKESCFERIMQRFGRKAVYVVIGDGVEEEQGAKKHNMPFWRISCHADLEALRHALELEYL
Target sequence (Q15475 whole entry, looked up): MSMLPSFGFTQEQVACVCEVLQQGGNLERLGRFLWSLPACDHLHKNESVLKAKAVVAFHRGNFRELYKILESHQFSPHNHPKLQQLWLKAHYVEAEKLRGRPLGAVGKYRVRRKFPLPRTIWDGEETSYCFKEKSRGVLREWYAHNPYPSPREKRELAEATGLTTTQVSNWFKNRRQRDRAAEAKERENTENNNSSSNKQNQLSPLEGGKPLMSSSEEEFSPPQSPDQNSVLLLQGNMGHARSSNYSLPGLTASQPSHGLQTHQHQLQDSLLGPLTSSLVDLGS
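AlphaScreen luminescence read after one hour at 37 °C in darkness. Pin-transferred compounds met GST-Six1 and His-Eya2 protein (5X stock 250 nM/500 nM) plus glutathione donor and Ni-chelate acceptor beads (5X, 50 ug/mL).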
JMJD2A Tudor = inhibitors of human JMJD2A Tudor domain | O75164 | AlphaScreen JMJD2A-Tudor / H3K4me3 peptide binding | Potency, µM (titrated, usually from 114 µM), for inactives: at the highest dose activity change, negative = inhibition, hits mostly inhibitors | 4.4% of 390,000 active | AID 504339; note: potency is the fitted concentration of half-maximal effect; % is set by controls: 0 for no effect and ±100 for the full control effect; nearly all actives have a fitted effect of over 50% in size
G9a block = inhibitors of human histone lysine methyltransferase G9a; AID 504332; G9a H3K9 monomethylation, AlphaScreen, 2 h; 8.8% of 350,000 active; Potency, µM (titrated, usually from 102 µM), without a hit: top-dose activity, negative = inhibition, usual class: inhibitors; note: potency is the fitted concentration of half-maximal effect; % is set by controls: 0 for no effect and ±100 for the full control effect; nearly all actives have a fitted effect of over 75% in size
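AlphaScreen read-out: biotin-H3K9 peptide (500 nM) methylation by 20 nM enzyme with 20 uM SAM, 2 h at room temperature after 15 min compound preincubation; anti-monomethyl H3K9 antibody plus donor/acceptor beads, 10 min dark.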
HP1b binding inh = inhibitors of HP1-beta chromodomain binding to methylated histone tails; AlphaScreen HP1-beta / biotin-H3K9me3 peptide binding; 0.56% of 390,000 active; Potency, µM (titrated, usually from 114 µM), inactives show at the top dose activity change, negative = inhibition, most hits filed as inhibitors; P83916; AID 540317; note: potency is the fitted concentration of half-maximal effect; nearly all actives have a fitted effect of over 70% in size
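HP1-beta protein (50 nM final) preincubated 30 min at room temperature with biotinylated H3(1-18)K9me3 peptide (50 nM) in PBS pH 7.4, 0.01% Tween-20, then compound added for 30 min. AlphaScreen streptavidin donor/nickel chelate acceptor beads (10 ug/mL final), 30 min dark, luminescence read.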
* hit, by the source's call; ? = inconclusive; . = no result given; [ ] = dose if it differs, or a comment. Unless noted, calls come from the whole dose curve; as a rule, active = well fitted inhibition curve with a large enough effect; inconclusive = small, poorly fitted or top-dose-only effect; inactive = no such curve, though single readings can be large or run the other way.

SMILES	CtBP-E1A inh	BAZ2B block	Six1-Eya2 inh	JMJD2A Tudor	G9a block	HP1b binding inh
COc1ccccc1CCNC(=O)c1cc2c(=O)n3cccc(C)c3nc2n1C	.	-20.9%	.	-33.6%	-7.0%[59 µM]	-12.3%
CCOc1ccccc1CNCCCSc1nnnn1C	.	-10.9%	.	-7.6%	-0.8%[59 µM]	26.3%
C=CCc1ccc(OCCCCNC(C)CC)c(OC)c1 (centres undefined)	-2.6	-32.1%	5.2	14.1µM*	14.1µM*	-18.6%
COc1cccc(CN2CCC(C(=O)N3CCN(Cc4ccc5c(c4)OCO5)CC3)CC2)c1	-3.9	-10.0%	0.0	0.891µM*	41.8%	?
O=C(O)CCCCCNC(=O)C(=O)C1C(=O)Nc2ccccc21 (centres undefined)	8.8	?	3.6	-3.7%[11.4 µM]	25.1µM*	61.4%
N#CC1=C(N)NC(SCC(=O)c2ccc(Br)cc2)=C(C#N)C12CCCCC2	-9.9	?	-4.6	?	39.8µM*	?
O=C(NCc1cccs1)C1CCN(C(=O)N2CCOc3ccc(Cl)cc32)CC1	.	?	.	-34.2%	?	10.7%
COc1ccc(O)c(-c2cc(-c3ccc(F)cc3)n[nH]2)c1	-7.5	?	-9.8	?	?	10.8%
CCOC(=O)N1CCN(Cc2nc3cc([N+](=O)[O-])ccc3n2C)CC1	5.4	-19.7%	-3.0	-9.8%	-0.6%	63.4%
Cc1cc(C=C2C(=O)CCCC2=O)c(C)n1-c1ccccc1	-0.6	50.1µM*	-4.2	?	50.1µM*	-12.0%
Cn1c(=O)n(-c2ccc3c(c2)OCO3)c2nc(-c3ccc(Cl)cc3)nc(C(N)=O)c21	.	-9.0%	.	-12.1%	11.9%[59 µM]	27.4%
CN1C(=O)/C(=C/c2ccc(O)c([N+](=O)[O-])c2)NC1=S	0.2	?	-6.2	-32.2%	39.8µM*	2.3%
c1ccc2sc(SN3CCOCC3)nc2c1	-3.8	3.0%	7.5	39.8µM*	?	?
O=C(CN1C(=O)C2(SCC(=O)N2c2cccc(F)c2)c2ccccc21)NCCc1ccccc1 (centres undefined)	.	-6.8%[57.1 µM]	.	-3.2%	6.9%[59 µM]	27.1%
CN(C(=O)CSc1nc2ccc([N+](=O)[O-])cc2s1)C1CCS(=O)(=O)C1 (centres undefined)	-4.2	-5.1%	-0.4	-17.6%	-0.4%[12.7 µM]	70.6%
CCCCNC(=S)Nc1ccc(OC)nc1	-12.4	-15.2%	-11.7	-8.6%	56.2µM*	-6.4%
CC1CCN(C(=S)c2ccccc2O)CC1	-0.9	-1.0%	-0.6	?	?	?
CNC(=O)c1[nH]cnc1C(=O)Nc1ccccc1	-15.5	?	-11.1	-23.2%	5.3%[0.501 µM]	22.1%
CCN(CC)c1ccc(NC(=O)CN2CCN(S(=O)(=O)c3ccc(C(C)C)cc3)CC2)cc1	.	7.94µM*	.	14.1µM*	?	?
S=c1[nH]nc(Cc2noc3ccccc23)n1-c1ccccc1	-4.9	0.1%	-13.6	11.2µM*	2.82µM*	19.5%
CC(C)c1ccc(OCC(=O)NCCS(=O)(=O)N2CCN(c3ccc(F)cc3)CC2)cc1	.	-2.3%	.	0.3%	-3.9%[59 µM]	23.9%[57 µM]
CCOc1ccccc1C1CC(=O)NC(SCC(=O)Nc2nccs2)=C1C#N (centres undefined)	8.7	-12.1%	4.9	-15.1%	14.1µM*	34.1%
COCCn1c(-c2ccc(Br)cc2)csc1=Nc1cccnc1	0.8	11.2µM*	-25.3	44.7µM*	39.8µM*	?
Cc1noc(C)c1-c1ccc2ncnc(NC3CCCc4ccccc43)c2c1 (centres undefined)	.	.	.	-33.8%	.	.
CCOc1ccc(CCNC(=O)C2CCN(C(=O)N(C)C)CC2)cc1OCC	7.2	2.1%	6.5	89.1µM*	-5.7%[59 µM]	9.9%
Cc1ccc(C)c(Cn2c(=O)n(-c3ccccc3)c(=O)c3c4c(sc32)CCCC4)c1	.	1.4%	.	-4.4%	-30.4%[59 µM]	40.6%
CCC(=O)Oc1ccc(C2Nc3ccccc3-c3nnc(SC)nc3O2)cc1 (centres undefined)	.	-9.5%	.	-11.0%	-49.8%[59 µM]	21.5%
